According to PubChem BioAssay AID1159580 (chemical genetic matrix, 2015):
About 2,000 (36%) of roughly 5,500 compounds were called active. Roughly 18% stayed inconclusive and do not appear here. Cut-off read from the data, not from the text of the source: active = normalized growth mostly below about 0.91 (no sharp cut-off); inconclusive = no clear call, values can overlap the other calls; inactive = mostly above about 0.92. The list shows a part of the results.

Test: chemical genetic growth profiling, strain panel (AID 1159580);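 note: tested at 20 µM; growth read once vehicle control cultures reached saturation at 30 °C; 1 = growth at the plate median or of vehicle wells; lower values mean less growth of the strain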
Conditions: S. cerevisiae deletion strains, growth OD

Measured: normalized growth

COc1c(O)cc2oc3cc(O)c(CC=C(C)C)c(O)c3c(=O)c2c1CC=C(C)C
inactive: locus YJR066W, strain TOR1, stronger effect = lower value 0.891 | locus YKL009W, strain mrt4, stronger effect = lower value 0.885 | locus YKL068W, stronger effect = lower value 0.947 | locus YKL160W, strain elf1, stronger effect = lower value 0.904 | locus YKR026C, strain gcn3, stronger effect = lower value 1 | locus YKR091W, strain srl3, stronger effect = lower value 1.01 | locus YLL001W, strain dnm1, stronger effect = lower value 0.963 | locus YLL026W, stronger effect = lower value 1 | locus YLL041C, strain sdh2, stronger effect = lower value 0.986 | locus YLR102C, strain apc9, stronger effect = lower value 0.93 | locus YLR258W, strain gsy2, stronger effect = lower value 0.939 | locus YLR342W, strain FKS1, stronger effect = lower value 0.944 | locus YLR357W, strain rsc2, stronger effect = lower value 0.957 | locus YLR370C, strain arc18, stronger effect = lower value 0.982 | locus YLR384C, strain iki3, stronger effect = lower value 0.983 | locus YML124C, strain tub3, stronger effect = lower value 0.938 | locus YMR125W, strain sto1, stronger effect = lower value 1.01 | locus YMR129W, stronger effect = lower value 0.974 | locus YMR231W, strain pep5, stronger effect = lower value 1 | locus YNL183C, strain NPR1, stronger effect = lower value 0.887 | locus YNL209W, strain ssb2, stronger effect = lower value 0.968 | locus YNL248C, strain rpa49, stronger effect = lower value 0.994 | locus YNL322C, strain KRE1 (second series), stronger effect = lower value 0.995 | locus YNR049C, strain mso1, stronger effect = lower value 0.967 | locus YOL012C, strain htz1 0.271 | locus YOR001W, strain rrp6, stronger effect = lower value 0.916 | locus YOR070C, strain gyp1, stronger effect = lower value 0.95 | locus YOR080W, strain dia2, stronger effect = lower value 0.984 | locus YOR083W, strain WHI5, stronger effect = lower value 0.941 | locus YOR106W, strain vam3, stronger effect = lower value 0.916 | locus YOR265W, strain rbl2, stronger effect = lower value 0.964 | locus YOR270C, strain vph1, stronger effect = lower value 0.881 | locus YOR290C, strain snf2, stronger effect = lower value 0.912 | locus YOR316C, strain cot1, stronger effect = lower value 0.927 | locus YPL078C, strain atp4, stronger effect = lower value 0.991 | locus YPL106C, strain sse1, stronger effect = lower value 0.856 | locus YPL240C, strain hsp82, stronger effect = lower value 0.951 | locus YPR119W, strain clb2, stronger effect = lower value 0.931 | locus YPR141C, strain kar3, stronger effect = lower value 0.96
active: locus YKL085W, strain MDH1 (second series), stronger effect = lower value 0.724 | locus YKL085W, strain MDH1, stronger effect = lower value 0.724 | locus YKL190W, strain CNB1, stronger effect = lower value 0.548 | locus YKR001C, strain vps1, stronger effect = lower value 0.365 | locus YLR027C, strain aat2, stronger effect = lower value 0.916 | locus YLR039C, strain RIC1, stronger effect = lower value 0.263 | locus YLR058C, strain SHM2, stronger effect = lower value 0.642 | locus YLR113W, strain HOG1, stronger effect = lower value 0.426 | locus YLR262C, strain YPT6 (second series), stronger effect = lower value 0.667 | locus YLR262C, strain YPT6, stronger effect = lower value 0.399 | locus YLR268W, strain sec22, stronger effect = lower value 0.704 | locus YLR320W, strain mms22, stronger effect = lower value 0.843 | locus YLR330W, strain CHS5, stronger effect = lower value 0.534 | locus YLR342W, strain FKS1 (second series), stronger effect = lower value 0.591 | locus YLR371W, strain rom2, stronger effect = lower value 0.358 | locus YLR418C, strain cdc73, stronger effect = lower value 0.259 | locus YML016C, strain PPZ1, stronger effect = lower value 0.674 | locus YML032C, strain rad52, stronger effect = lower value 0.838 | locus YMR058W, strain fet3, stronger effect = lower value 0.9 | locus YMR078C, strain ctf18, stronger effect = lower value 0.903 | locus YMR205C, strain PFK2, stronger effect = lower value 0.822 | locus YMR223W, strain ubp8, stronger effect = lower value 0.786 | locus YMR263W, strain SAP30, stronger effect = lower value 0.726 | locus YMR307W, strain GAS1, stronger effect = lower value 0.474 | locus YNL067W, strain RPL9B, stronger effect = lower value 0.719 | locus YNL071W, strain lat1, stronger effect = lower value 0.562 | locus YNL153C, strain GIM3, stronger effect = lower value 0.625 | locus YNL233W, strain BNI4, stronger effect = lower value 0.51 | locus YNL250W, strain rad50, stronger effect = lower value 0.862 | locus YNL271C, strain bni1, stronger effect = lower value 0.883 | locus YNL298W, strain CLA4, stronger effect = lower value 0.831 | locus YNL307C, strain MCK1, stronger effect = lower value 0.385 | locus YNR052C, strain pop2, stronger effect = lower value 0.781 | locus YOL006C, strain TOP1, stronger effect = lower value 0.279 | locus YOL147C, strain pex11, stronger effect = lower value 0.694 | locus YOR061W, strain CKA2, stronger effect = lower value 0.707 | locus YOR069W, strain VPS5, stronger effect = lower value 0.735 | locus YOR136W, strain idh2, stronger effect = lower value 0.899 | locus YOR144C, strain elg1, stronger effect = lower value 0.755 | locus YOR184W, strain ser1, stronger effect = lower value 0.331 | locus YOR231W, strain MKK1, stronger effect = lower value 0.531 | locus YPL051W, strain arl3, stronger effect = lower value 0.782 | locus YPL055C, strain LGE1, stronger effect = lower value 0.274 | locus YPL256C, strain CLN2, stronger effect = lower value 0.741 | locus YPR163C, strain tif3, stronger effect = lower value 0.544 | locus YPR167C, strain met16, stronger effect = lower value 0.786 | strain wtn01, stronger effect = lower value 0.697
